60 compounds from PubChem BioAssay AID651813 (National Center for Advancing Translational Sciences (NCATS), 2012) can be followed below.

Out of some 2,100 compounds screened, about 1,100 (52%) were called active. Roughly 27% stayed inconclusive and do not appear here. The set was probably picked from earlier hits. Some of the results follow. Unmarked numbers belong to inactive results. Calls come from the whole dose curve; as a rule, active = well fitted inhibition curve with a large enough effect; inconclusive = small, poorly fitted or top-dose-only effect; inactive = no such curve, though single readings can be large or run the other way.
Potency is the fitted concentration of half-maximal effect.

DNA dC->dU-editing enzyme APOBEC-3G (Homo sapiens), sequence (Q9HC16 whole entry, looked up): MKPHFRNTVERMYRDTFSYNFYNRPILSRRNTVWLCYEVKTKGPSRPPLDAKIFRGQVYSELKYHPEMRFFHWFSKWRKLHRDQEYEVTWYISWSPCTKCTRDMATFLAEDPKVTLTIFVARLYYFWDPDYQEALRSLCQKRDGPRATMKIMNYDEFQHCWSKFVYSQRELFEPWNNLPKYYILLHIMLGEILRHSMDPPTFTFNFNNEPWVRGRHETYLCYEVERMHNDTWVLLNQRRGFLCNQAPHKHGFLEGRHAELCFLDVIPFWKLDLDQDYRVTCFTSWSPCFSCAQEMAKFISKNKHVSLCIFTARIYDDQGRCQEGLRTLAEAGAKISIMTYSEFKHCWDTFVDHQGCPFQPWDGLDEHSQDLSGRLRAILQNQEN

This assay addresses DNA dC->dU-editing enzyme APOBEC-3G (Homo sapiens) (UniProt Q9HC16). Kind of assay: qHTS for inhibitors of Vif-A3G interactions: Cherry picks counterscreen.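 For max response: max response given as percent of control signal.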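 Note: hits raise yellow fluorescence by blocking Vif-driven A3G-eYFP degradation; nearly all actives have a fitted effect of over 70% in size.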 The conditions noted are these: HeLa A3G-eYFP + Vif (tagged APOBEC3G with the HIV-1 protein that degrades it), eYFP fluorescence, 24 h. Summed up: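 HeLa cells stably expressing A3G-eYFP and Vif were treated for 24 h at 37 deg C with compounds at several concentrations; yellow fluorescence (Ex 488 nm, Em 500-530 nm) read by Acumen Explorer, MG132 as positive control.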
Background: qHTS replaces the single test concentration by a dilution series.
As to `CCOC(=O)c1c(CN(CC)CC)n(-c2ccccc2)c2ccc(O)cc12`, the max response was 2.24%.
For the compound `COC(=O)C1C2CC3c4[nH]c5cc(OC)ccc5c4CCN3CC2CC(OC(=O)CC(C)=O)C1OC` (stereo not given), the Potency is 20.6 µM (active).
`O=C(N/N=C\C=C\c1ccc([N+](=O)[O-])o1)c1cccs1`: the Potency is 14 µM (active).
As to `C(=C\c1c[nH]c2ccccc12)/c1ccc2ccccc2n1`, the Potency is 16.4 µM (active).
On the same count and under the same terms, in the case of `CN(C)c1ccc(/C=C/c2nc3ccccc3c(=O)n2CCO)cc1` it was 20.6 µM (active); in that of `CN1CCCc2cc(/C=C/c3ccnc4ccccc34)ccc21`, 5.8 µM (active); in that of `O=C(/C=C/c1ccc([N+](=O)[O-])o1)NNC(=O)c1ccc(F)cc1`, 7.9 µM (active).
As to `COc1ccc(C(=O)c2ccc(OC)c(OC)c2OC)cc1`, the Potency was 2.23 µM (active).
Turning to `O=C(Cn1nc2c(cc1=O)CCCC2)NCc1ccc(Cl)cc1`, the Potency is 13 µM (active).
As for `COC(=O)c1ccccc1NC(=O)C1CC(=O)N(c2ccc(OC)cc2)C1` (stereo not given), the max response was -25.1%.
As for `COc1ccccc1Nc1cc2cc(Br)ccc2c(=O)[nH]1`, the Potency was 15.8 µM (active).
Turning to `COc1ccc(S(=O)(=O)NN(C)c2nc(C(F)(F)F)nc3ccccc23)cc1`, the Potency is 7.04 µM (active).
On the same count and under the same terms, as for `CC(=O)/C(N=Nc1cc(C)ccc1O)=C(\C)O`, the figure is 20.6 µM (active).
In the case of `O=C(Nc1nc(-c2ccccn2)cs1)C1CCCC1`, the max response was -16.3%.
On to `Cc1ccc(N=C2NC(=O)/C(=C/c3cn(C)c4ccccc34)S2)cc1C`, for which the Potency is 17.7 µM (active).
On to `COc1ccc(-c2ccnc(-c3ccc(O)cc3)n2)cc1`, for which the Potency was 1.58 µM (active).
Turning to `COc1ccc(C(=O)C[n+]2cccc3cc(Cl)ccc32)cc1`, the Potency was 16.4 µM (active).
In the case of `CC(C)(C)C(=O)c1sc2nc(-c3cccs3)cc(C(F)(F)F)c2c1N`, the Potency is 0.731 µM (active).
For the compound `O=C(N/N=C/c1ccc2c(c1)OCO2)c1cc(-c2ccco2)nc2ccccc12`, the Potency was 9.94 µM (active).
For `COc1ccc(OC)c(NC(=O)c2cc(-c3cc(C)cc(C)c3O)n[nH]2)c1`, the max response is -1.73%.
The same measure, in the same setting: as for `C/C(CCc1ccc2c(c1)OCO2)=N\NC(=S)NC(C)C`, the figure is 4.06%.
For `O=c1[nH]c(CN2CCN(c3ccccc3)CC2)nc2scc(-c3ccccc3)c12`, the Potency was 9.2 µM (active).
As to `O=C(NCc1ccccc1)C1Cc2c(-c3cccc(F)c3)ccnc2O1` (stereo not given), the Potency was 1.4 µM (active).
Regarding `COc1cc2c(cc1OC)C1=CC(=O)C(=O)N1C(C)(C)C2`, the Potency was 14 µM (active).
The same measure, in the same setting: in the case of `Cc1ccc(-c2cc(NC=O)c3ncc(-c4cccc(C(=O)N(C)C)c4)n3c2)cc1` it was 8.86 µM (active).
For the compound `N#C/C(=C\c1ccc(C(=O)O)cc1)c1nc2sc3c(c2c(=O)[nH]1)CCCC3`, the max response was -29.5%.
In the case of `CC1CC(C)CN(CC(=O)c2c[nH]c3ccccc23)C1` (stereo not given), the Potency is 18.4 µM (active).
For the compound `COc1cc2nc(/C=C/c3ccc(N(C)C)cc3)sc2cc1SC`, the Potency was 5.17 µM (active).
As for `Cc1nc2c3cc(F)ccc3n(Cc3ccccc3F)c2s1`, the Potency was 14 µM (active).
`N#C/C(=C\c1ccccc1[N+](=O)[O-])C(=O)NCc1ccccc1`: the max response is 2.31%.
Regarding `Cc1ccc2[nH]c(C(=O)NN=C3CCCCC3)c(-c3ccccc3)c2c1`, the max response was 4.2%.
On to `Cc1ccc(N/C(N)=N/c2nc(CSc3nnc(C)s3)cc(=O)[nH]2)c(C)c1`, for which the Potency is 2.8 µM (active).
As to `COc1ccc(CCNC(=O)CC2(CC3=NS(=O)(=O)c4ccccc4N3)CCCC2)cc1OC`, the max response is -1.6%.
`COc1cc(/C=C2\SC(=S)N(NC(=O)c3ccccc3OC)C2=O)ccc1O`: the max response was -17.8%.
On to `COc1ccc(/C=C2/CSC/C(=C/c3ccc(OC)c(OC)c3)C2=O)cc1OC`, for which the Potency is 5.59 µM (active).
Regarding `O=C(CCc1ccccc1)Nc1ccc(Cl)cn1`, the Potency is 7.9 µM (active).
The same measure, in the same setting: as for `COc1ccc(C2=CC(c3ccc(N(C)C)cc3)n3nnnc3N2)cc1` (stereo not given), the figure is 23.1 µM (active); as for `COc1cc2c(cc1OC)CN(C(=O)c1ccc3nc[nH]c3c1)CC2`, 14 µM (active); as for `Cc1noc(C)c1COc1cccc(C(=O)OCC(=O)N2CC(=O)Nc3ccccc32)c1`, 5.59 µM (active).
Regarding `Cc1ccc2nc(/C(C#N)=C/c3ccc(O)c(O)c3)[nH]c2c1`, the max response is 43.5%.
`Cc1ccc2ccc3cc(C(=O)Nc4ccc(C)c(F)c4)nc3c2[nH]1`: the max response was -25.1%.
Take `CCOC(=O)c1cnc(-n2nc(C)cc2C)nc1NNc1cc(C)nc(-c2ccccc2)n1`: the max response is 14.5%.
With `Cc1ccc(C)c(NC(=O)N2CC=C(c3c[nH]c4ccccc34)CC2)c1`, the Potency was 16.4 µM (active).
Same read-out and setting: in the case of `CCC(C)[C@H](NC(=O)N1CC(=O)Nc2ccccc21)C(=O)Nc1ccccc1C` (stereo not given in full) it was 9.94 µM (active).
Consider `Cn1c(=O)c(N)c2c3c(c(Br)ccc31)C(=O)c1ccccc1-2`, for which the max response is 44.6%.
In the case of `COc1cc(/C=N/Nc2cc(C)nc(NS(=O)(=O)c3ccccc3)n2)ccc1O`, the max response was -5.07%.
With `CN(C)c1ccc(/C=C/C(=O)c2c(O)c3ccccc3oc2=O)cc1`, the Potency was 1.3 µM (active).
In the case of `CCOc1ccccc1Oc1nc(C)nc2c1oc1ccccc12`, the Potency was 2.91 µM (active).
Regarding `Cc1ccccc1NCC(=O)N=Nc1c(O)[nH]c2ccc([N+](=O)[O-])cc12`, the max response is -0.0304%.
In the case of `O=C(Nc1ncc(Cc2ccc(SC(F)F)cc2)s1)c1ccccc1`, the Potency is 1.98 µM (active).
As for `Cn1cccc1/C=C1\SC(=Nc2ccccc2)NC1=O`, the Potency is 2.5 µM (active).
As to `Cc1cn2c(N)c(C=C3C=C(Cl)C(=O)C(Cl)=C3)c(=O)nc2s1`, the max response is 34.2%.
Consider `CCN(CC)c1ccc2cc(-c3nc(-c4cc(OC)c(OC)c(OC)c4)no3)c(=O)oc2c1`, for which the Potency was 0.517 µM (active).
Take `N#Cc1c(C(F)(F)F)cc(-c2cccs2)nc1SCC(=O)Nc1ccc(Cl)cc1`: the Potency was 10.3 µM (active).
With `CN(C)c1ccc(/C=C/c2ccnc3cc(Cl)ccc23)cc1`, the Potency is 8.2 µM (active).
Turning to `COc1ccccc1N1C(=O)c2cccc3c(C(=O)O)ccc(c23)C1=O`, the max response is 6.39%.
As to `COc1cc(C(=O)Nc2ccc3ccccc3c2)cc(OC)c1OC`, the Potency was 1.58 µM (active).
As for `COc1ccc(-c2[nH]ncc2N=Nc2ccccc2)cc1`, the Potency was 8.86 µM (active).
For the compound `CCOc1ccc(C(=O)COC(=O)Cc2n[nH]c(=O)c3ccccc23)cc1`, the Potency is 15.8 µM (active).
Take `CCN(CC)c1ccc(/C=C(/C#N)c2nc3ccccc3[nH]2)c(OC(C)C)c1`: the max response is 42%.
